From PubChem BioAssay (EPA / NIEHS)
Where “and” joins values, the source holds several entries; their conditions need not be identical. Identical values can stand only once. Records with an inconclusive call do not appear. Where a structure was tested more than once in an assay, its records may differ in their call. Calls of active or inactive are those of the source. How the source made its calls: active means hit-call score of the fitted dose curve at least 0.9, where 1 is the maximum; inconclusive means response in the unintended direction; inactive means score below 0.9.

What follows are compounds tested against mouse Cholecystokinin, CCK1 Receptor (CCKA), Cckar (gene 12425) (UniProt O08786) (assay: NVS_GPCR_mCCKAPeripheral: NovaScreen (NVS) G Protein-Coupled Receptor Assay for mouse Cholecystokinin, CCK1 Receptor (CCKA) (AID 2283285)).
mouse Cholecystokinin, CCK1 Receptor (CCKA), Cckar (gene 12425), sequence (O08786 whole entry, looked up): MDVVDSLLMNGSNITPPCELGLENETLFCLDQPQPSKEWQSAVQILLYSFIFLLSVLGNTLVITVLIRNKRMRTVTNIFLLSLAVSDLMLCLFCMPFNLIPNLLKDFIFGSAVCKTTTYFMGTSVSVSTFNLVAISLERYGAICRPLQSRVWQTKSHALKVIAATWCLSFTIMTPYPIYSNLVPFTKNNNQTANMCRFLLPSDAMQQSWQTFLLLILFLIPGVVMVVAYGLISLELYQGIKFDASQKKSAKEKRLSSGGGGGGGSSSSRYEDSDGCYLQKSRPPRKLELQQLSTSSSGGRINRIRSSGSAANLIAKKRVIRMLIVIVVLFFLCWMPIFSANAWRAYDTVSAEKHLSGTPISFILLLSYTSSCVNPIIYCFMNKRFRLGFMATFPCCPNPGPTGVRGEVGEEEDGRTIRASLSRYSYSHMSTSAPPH
Method: NVS_GPCR_mCCKAPeripheral is a biochemical, single-readout assay that uses extracted gene-proteins from Mouse pancreatic membranes in a tissue-based cell-free assay. Measurements were taken 2 hours after chemical dosing in a 96-well plate.NVS_GPCR_mCCKAPeripheral is one of one assay component(s) measured or calculated from the NVS_GPCR_mCCKAPeripheral assay. It is designed to make measurements of radioligand binding, a form of binding reporter, as detected with scintillation counting signals by Filter-based radiodetection technology.Data from the assay component NVS_GPCR_mCCKAPeripheral was analyzed into 1 assay endpoint. This assay endpoint, NVS_GPCR_mCCKAPeripheral, was analyzed in the positive analysis fitting direction relative to DMSO as the negative control and baseline of activity. Using a type of binding reporter, loss-of-signal activity can be used to understand changes in the binding as they relate to the gene Cckar. Furthermore, this assay endpoint can be referred to as a primary readout, because the performed assay has only produced 1 assay endpoint. To generalize the intended target to other relatable targets, this assay endpoint is annotated to the gpcr intended target family, where the subfamily is rhodopsin-like receptor.
Binding assays used specific radioligands (tritiated, iodinated) with non-radioactive competitive displacement ligands in agonist or antagonist protocols (as indicated) and various reference compounds and inhibitors to titrate specific binding to receptors and transporters. Most enzyme assays (CYPs, kinases, phosphatases, proteases, HDACs) used recombinant protein and specific substrates (fluorescence mostly, some colorimetric and radioactive) and inhibitors, followed by a biochemical separation of substrate and product. All assays for the biochemical HTS were initially run in duplicate at a single concentration (10 uM for CYP450 assays and 25 uM for all others). Assay-chemical combinations meeting a pre-defined threshold (e.g., 30% inhibition and other criteria defined below) were then run in singleton concentration-response format with maximum concentration of 20 uM for CYPs and 50 uM for all others. Each assay was run with positive and negative controls, and concurrent controls on every plate. The follow-up (secondary) screen tested active chemical-pairs in concentration series, as well as a few additional assays not tested in the primary screen, some selected negative inactives, and several cases re-run in the concentration series for confirmatory purposes.
With `Oc1ccc(Cl)cc1Cc1ccccc1` the AC50 was 25.2 µM (active) [middle of 5 runs].
`CCCN(CCOc1c(Cl)cc(Cl)cc1Cl)C(=O)n1ccnc1` was tested, and the AC50 was 10.5 µM (active).
For `CC(C)OC(=O)Nc1cccc(Cl)c1`, the AC50 was 15.7 µM (active).
`Oc1cc(Cl)ccc1Oc1ccc(Cl)cc1Cl` was tested, and the AC50 was 25.5 µM (active) and 38.4 µM (active) and the outcome was “inactive”.

The compounds below were run on rabbit Platelet Activating Factor Receptor (PAF), gene 100354046 (assay: NVS_GPCR_rabPAF: NovaScreen (NVS) G Protein-Coupled Receptor Assay for rabbit Platelet Activating Factor Receptor (PAF) (AID 2283287)).
Procedure, shortened: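 Rabbit platelet membrane preparation; radioligand displacement read by filter-based scintillation counting 1 h after dosing, loss of signal versus DMSO. Primary screen in duplicate at 25 uM, actives followed up in concentration series.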
With `Cc1cc(C)nc(NC(=O)NS(=O)(=O)c2ccccc2C(=O)OC2COC2)n1` the outcome was “inactive”.
`O=C(O)CCCOc1ccc(Cl)cc1Cl` was tested, and the AC50 was 15.8 µM (active).
In the case of `O=C(Nc1ccccc1)Nc1cnns1`, the outcome is reported as “inactive”.
With `CCOc1nc(NC)nc(NC(=O)NS(=O)(=O)c2ccccc2C(=O)OC)n1` the outcome was “inactive”.
For `[2H]C1([2H])[n+]2ccccc2-c2cccc[n+]2C1([2H])[2H]`, the outcome was “inactive”.
`CCOCN(C(=O)CCl)c1c(C)cccc1CC` was tested, and the AC50 was 15.2 µM (active).
`CCS(=O)(=O)c1cccnc1S(=O)(=O)NC(=O)Nc1nc(OC)cc(OC)n1` was tested, and the outcome was “inactive”.
With `COP(=O)(OC)OC=C(Cl)Cl` the outcome was “inactive”.
For `O=S(=O)(O)C(F)(F)C(F)(F)C(F)(F)C(F)(F)C(F)(F)C(F)(F)C(F)(F)C(F)(F)F`, the outcome was “inactive”.
